According to PubChem BioAssay AID743314 (Broad Institute, 2014):
Measured potencies and affinities stand elsewhere. Results filed as inconclusive are left out. Calls of active or inactive are those of the source.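 Rule for the calls: active = fitted half-maximal concentration no higher than twice the top tested dose, in every repeat run; inconclusive = repeat runs disagree, poor fit, or flat partial inhibition; inactive = the rest.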

These compounds were tested against Endoplasmic reticulum aminopeptidase 1 (Homo sapiens) (UniProt Q9NZ08) (assay: ERAP1 aminopeptidase inhibitors, dose response, biochemical, cherry-pick, set 2, plate reader (AID 743314;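 note: 0% = neutral control wells and -100% = L-leucinethiol positive control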)). Conditions: Recombinant ERAP1, Leu-AMC fluorescence, 60 min; series mostly up to 11 µM.
Sequence of Endoplasmic reticulum aminopeptidase 1 (Homo sapiens) (Q9NZ08 whole entry, looked up): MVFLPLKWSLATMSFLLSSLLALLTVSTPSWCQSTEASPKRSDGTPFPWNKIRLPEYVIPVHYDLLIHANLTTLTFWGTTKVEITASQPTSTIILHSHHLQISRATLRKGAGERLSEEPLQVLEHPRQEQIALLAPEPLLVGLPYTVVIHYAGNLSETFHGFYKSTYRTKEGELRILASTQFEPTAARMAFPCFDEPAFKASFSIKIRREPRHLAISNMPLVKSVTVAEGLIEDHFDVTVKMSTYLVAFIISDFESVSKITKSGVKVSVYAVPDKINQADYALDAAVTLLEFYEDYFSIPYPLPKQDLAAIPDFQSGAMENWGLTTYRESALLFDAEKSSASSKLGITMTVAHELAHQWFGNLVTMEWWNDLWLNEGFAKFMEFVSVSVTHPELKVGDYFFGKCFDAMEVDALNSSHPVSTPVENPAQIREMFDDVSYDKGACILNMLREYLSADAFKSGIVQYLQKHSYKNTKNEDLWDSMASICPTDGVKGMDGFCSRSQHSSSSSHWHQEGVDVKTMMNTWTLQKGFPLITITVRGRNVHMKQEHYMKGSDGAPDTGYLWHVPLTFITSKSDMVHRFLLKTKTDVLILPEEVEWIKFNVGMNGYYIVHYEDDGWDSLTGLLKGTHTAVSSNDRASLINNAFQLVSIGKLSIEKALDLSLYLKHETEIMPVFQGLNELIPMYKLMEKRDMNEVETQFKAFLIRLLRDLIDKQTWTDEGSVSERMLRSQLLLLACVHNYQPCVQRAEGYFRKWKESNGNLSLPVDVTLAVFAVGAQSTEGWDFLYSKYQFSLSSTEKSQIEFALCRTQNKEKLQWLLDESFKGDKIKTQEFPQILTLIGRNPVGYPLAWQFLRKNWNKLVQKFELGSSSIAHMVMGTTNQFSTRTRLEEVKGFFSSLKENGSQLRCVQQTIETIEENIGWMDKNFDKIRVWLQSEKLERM

Activity change, negative = inhibition, inactive:
COc1ccc(C(=O)O)cc1S(=O)(=O)Nc1cc(C(F)(F)F)ccc1N1CCCCC1 239% [at 2.6 µM]

outcome, inactive:
CCOc1ccc(OCCCC(=O)N2CCN(S(=O)(=O)c3ccc(Cl)cc3)CC2)cc1, COCC(=O)N1CCC2(CC1)CN(Cc1ccccc1F)[C@H](CO)c1[nH]c3cc(OC)ccc3c12, O=C(O)c1cccc(NC(=O)c2ccccc2NC(=O)c2cccc([N+](=O)[O-])c2)c1, CC(C)NC(=O)N[C@@H]1CC[C@@H](CCNS(=O)(=O)c2ccc(Cl)cc2)O[C@@H]1CO, CN1C2=NCCN2C(=O)c2cc(Cl)ccc21, COc1ccc(CCOC(=O)CNC(=O)c2ccc(Cl)cc2Cl)cc1, O=S(=O)(Nc1cccc(-c2cn3c(n2)SCC3)c1)c1ccccc1, CN(CC(=O)Nc1cccc(F)c1)C(=O)CCc1nc2ccccc2c(=O)[nH]1, CCN1CCCC1CNS(=O)(=O)c1cccc(C(F)(F)F)c1 (stereo not drawn), Cc1cccc(NC(=O)Nc2ccc3c(c2)C(=O)N(C)[C@H]2CC[C@H](CC(=O)O)O[C@H]2CO3)c1, C=CCn1nnnc1SCC(=O)Nc1cccc(C(F)(F)F)c1, CCOc1ccccc1N1CCN(C(=O)C2=CC=CN3CCS(=O)(=O)N=C23)CC1, CC(=O)N1CCCCN2[C@H](CO)[C@@H](c3ccc(-c4ccccc4)cc3)[C@H]2C1, COc1cccc(CN(C)Cc2cc(=O)oc3cc(O)c(Cl)cc23)c1, CC(=O)Nc1ccc2nc(NC(=O)CN3CCOCC3)sc2c1, COc1ccc(S(=O)(=O)N[C@@H]2C=C[C@H](CC(=O)NCc3ccccc3F)O[C@@H]2CO)cc1, COc1ccc(CN(C)C[C@H]2Oc3c(NC(=O)NC4CCCCC4)cccc3C(=O)N([C@@H](C)CO)C[C@H]2C)cc1, Cc1ccc(C)c(NC(=O)C2CC(O)CN2C(=O)Oc2ccccc2)c1 (stereo not drawn), C[C@H](CO)N1C[C@H](C)[C@H](CN(C)Cc2ccc(C(=O)O)cc2)Oc2c(NC(=O)Nc3ccccc3)cccc2C1=O, CN(C)C(=O)c1cccc(-c2ccc3c(c2)[C@@H]2[C@@H](CCN2Cc2nccs2)[C@@H](CO)N3)c1, C[C@@H]1CCCCO[C@@H](CN(C)Cc2ccc(C(=O)O)cc2)[C@H](C)CN([C@@H](C)CO)C(=O)c2cc(NS(=O)(=O)c3ccc(Cl)cc3)ccc2O1, C[C@@H]1CCCCO[C@@H](CN(C)C)[C@H](C)CN([C@H](C)CO)C(=O)c2cc(NS(=O)(=O)c3ccc(Cl)cc3)ccc2O1, COc1ccc(CN(C)C[C@H]2OCCCC[C@H](C)Oc3ccc(NS(=O)(=O)c4cccs4)cc3C(=O)N([C@H](C)CO)C[C@@H]2C)cc1, Cc1oc2c(c(C)cc3oc(=O)c(CC(=O)N[C@H](C(=O)O)C(C)C)c(C)c32)c1C, CN1c2ccc(-c3ccccc3)cc2[C@H]2[C@H](CCN2C(=O)c2ccccc2)[C@@H]1CO, CCCCC1CCC(C(=O)OC(C)C(=O)Nc2ccc(NC(C)=O)cc2)CC1 (stereo not drawn), O=C(CC1CC1)N1[C@H](CO)[C@@H](c2ccccc2)C12CN(Cc1cc(F)ccc1F)C2, CC(C)[C@H](NC(N)=O)C(=O)NNC(=O)COc1cccc(C(F)(F)F)c1, CCCNC(=O)C[C@H]1CC[C@@H]2[C@H](COC[C@H](O)CN2C(=O)Nc2cccc(Cl)c2)O1, CS(=O)(=O)N(CC(=O)N1CCOCC1)c1cccc(Cl)c1, COc1ccc(CN(C)C[C@H]2Oc3ccc(NS(=O)(=O)c4ccc(C)cc4)cc3C(=O)N([C@@H](C)CO)C[C@@H]2C)cc1, CC(C)c1ccc(OC(=O)c2cccc(S(=O)(=O)N3CCN(C)CC3)c2)cc1, C[C@H](CO)N1C[C@H](C)[C@@H](CN(C)C)OCCCC[C@H](C)Oc2ccc(NS(=O)(=O)c3ccc(Cl)cc3)cc2C1=O, CCN(CC)CCCN=C1N[C@@H](c2cccc(C(F)(F)F)c2)C(C(=O)OC)=C(C)N1CC, CC1CN(Cc2cc(=O)oc3cc(O)c(Cl)cc23)CC(C)O1 (stereo not drawn), COc1ccc(NC(=O)Nc2cccc3c2O[C@H](CN(C)Cc2ccc(C(=O)O)cc2)[C@H](C)CN([C@H](C)CO)C3=O)cc1, CN1[C@@H]2c3ccc(/C=C/c4ccccc4)c(=O)n3C[C@@H]2[C@@H](CO)[C@@H]1C(=O)N1CCCCC1
